Results as given in PubChem BioAssay (NCATS).
Several values for one entry are separate records, joined by “and”; a condition that tells them apart may be missing. Equal entries are not always repeated. Results filed as inconclusive are left out. Values without a mark were called inactive. Activity calls are given as the source filed them. Calls follow the shape of the dose curve; as a rule, active = well fitted curve in the direction sought with a large enough effect; inconclusive = small, poorly fitted or top-dose-only effect, or another doubt; inactive = no such curve, though single readings can be large; an effect the other way counts as inactive or inconclusive.

Legend:
[1] = Viability qHTS for spleen associated tyrosine kinase inhibitor (SYKi) drug resistant MV4-11 cells (AID 1963824); conditions: SYKi-resistant MV4-11 viability, CellTiter-Glo, 72 h; series mostly up to 45 µM; also: nearly all actives have a fitted effect of over 35% in size
In short: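 SYK-inhibitor-resistant MV4-11 AML cells were seeded at 500 per well onto compound and cultured 72 hours (37 °C, 5% CO2). CellTiter-Glo was then added, and after 10 min at room temperature, luminescence gave viability.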

[2] = Quantitative highthroughput screen to assess conditional lethalithy of NOMO1 cells grown in RPMI1640 with untreated serum (RPMI+s) (AID 1963876); conditions: NOMO1 AML cells in RPMI+serum, CellTiter-Glo viability, 48 h; series mostly up to 45.8 µM; also: nearly all actives have a fitted effect of over 35% in size;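 as to Viability: 100% = DMSO wells and 0% = empty wells without cells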
In short: (§1)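 Each medium arm—HPLM with 10% dialyzed FBS, or RPMI1640 with 5 mM glucose and 10% untreated or dialyzed FBS—was screened against an 11-point, 3-fold compound titration for 48 h at 37 °C, with CellTiter-Glo luminescence as endpoint.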

[3] = Quantitative highthroughput screen to assess conditional lethalithy of NOMO1 cells grown in RPMI1640 with dialyzed fetal bovine serum (RPMI+ds) (AID 1963877); conditions: NOMO1 in RPMI+dialyzed FBS viability, ATP luminescence, 48 h; series mostly up to 45.8 µM; also: nearly all actives have a fitted effect of over 30% in size;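 as to Viability: 100% = DMSO control wells and 0% = empty wells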
In short: as §1

[4] = Quantitative highthroughput screen to assess conditional lethalithy of NOMO1 cells grown in Human Plasma-Like Medium with dialyzed fetal bovine serum (HPLM+ds) (AID 1963878); conditions: NOMO1 AML cells in HPLM+ds, CellTiter-Glo viability, 48 h; series mostly up to 45.8 µM; also: nearly all actives have a fitted effect of over 35% in size;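 as to Viability: 100% = DMSO wells and 0% = empty wells on each plate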
In short: as §1

[5] = Quantitative highthroughput screen to assess conditional lethalithy of P12 Ichikawa cells grown in Human Plasma-Like Medium with dialyzed fetal bovine serum (HPLM+ds) (AID 1963879); conditions: ATP luminescence, 48 h; Potency: viability; series mostly up to 45.8 µM; also: nearly all actives have a fitted effect of over 35% in size
In short: as §1

[6] = Quantitative highthroughput screen to assess conditional lethalithy of P12 Ichikawa cells grown in RPMI1640 with untreated serum (RPMI+s) (AID 1963881); conditions: ATP luminescence, 48 h; Potency: viability; series mostly up to 45.8 µM; also: nearly all actives have a fitted effect of over 35% in size;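 as to Viability: 100% = DMSO wells and 0% = empty wells without cells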
In short: as §1

[7] = Quantitative highthroughput screen to assess conditional lethalithy of SEM cells grown in Human Plasma-Like Medium with dialyzed fetal bovine serum (HPLM+ds) (AID 1963882); conditions: SEM B-ALL cells in HPLM+ds, CellTiter-Glo viability, 48 h; series mostly up to 45.8 µM; also: nearly all actives have a fitted effect of over 35% in size
In short: as §1

[8] = Quantitative highthroughput screen to assess conditional lethalithy of SEM cells grown in RPMI1640 with unreated serum (RPMI+s) (AID 1963883); conditions: SEM B-ALL cells, CellTiter-Glo viability, 48 h; series mostly up to 45.8 µM; also: nearly all actives have a fitted effect of over 35% in size;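 as to Viability: 100% = DMSO wells and 0% = empty wells without cells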
In short: as §1

[9] = Quantitative highthroughput screen to assess conditional lethalithy of SEM cells grown in RPMI1640 with dialyzed fetal bovine serum (RPMI+ds) (AID 1963884); conditions: SEM B-ALL cells, RPMI+dialyzed FBS, CellTiter-Glo viability, 48 h; series mostly up to 45.8 µM; also: nearly all actives have a fitted effect of over 35% in size;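 as to Viability: 100% = DMSO control wells and 0% = empty wells without cells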
In short: as §1

[10] = Quantitative highthroughput screen to assess conditional lethalithy of P12 Ichikawa cells grown in RPMI1640 with dialyzed fetal bovine serum (RPMI+ds) (AID 1963880); conditions: ATP luminescence, 48 h; Potency: P12-Ichikawa viability; series mostly up to 45.8 µM; also: nearly all actives have a fitted effect of over 35% in size;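 as to Viability: 100% = DMSO wells and 0% = empty wells on each plate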
In short: as §1

[11] = Cellular viability qHTS for adrenocortical cancer (ACC) cell line SW-13 (AID 1963989); conditions: SW-13 ACC cells viability, CellTiter-Glo, 48 h; activity (max response): hits give low values; also: nearly all actives have a fitted effect of over 65% in size;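 as to activity (max response): cells grown in serum-free medium with ITS supplement; % is scaled to controls: 0 for no effect and ±100 for the full control effect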
In short: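 Here, serum-free SW-13 cultures were dosed up to 46 uM. Following 48 h, ATP-dependent luminescence (CellTiter-Glo) reported viable cells, and logistic modeling produced IC50 values.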

[12] = Cellular viability qHTS for adrenocortical cancer (ACC) cell line NCI-H295R (AID 1963990); conditions: CellTiter-Glo ATP luminescence, 48 h; series mostly up to 46.1 µM; also: nearly all actives have a fitted effect of over 60% in size
In short: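 Viability of NCI-H295R after 48 h of treatment (final up to 46 uM) measured through cellular ATP luminescence.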
Potency is read from the fitted curve at half-maximal effect.

Compound | Potency [1] | Potency [2] | Potency [3] | Potency [4] | Potency [5] | Potency [6] | Potency [7] | Potency [8] | Potency [9] | Potency [10] | activity (max response) [11] [%] | Potency [12] | Potency [11]
CC(=O)NC(C)c1ccc(Oc2ccc(OC(C)C)cc2)cc1 (centres undefined) | 10.8 µM (active) | inactive | inactive | inactive | inactive | inactive | inactive | inactive | inactive |  |  |  | 
NC(CO)C(=O)NNCc1ccc(O)c(O)c1O (centres undefined) | 23.5 µM (active) | inactive | inactive | inactive |  | 26.4 µM (active) | inactive |  |  |  |  |  | 
N[C@H](CSC(c1ccccc1)(c1ccccc1)c1ccccc1)C(=O)O | 14.8 µM (active) | inactive | inactive | inactive | inactive |  | 16.6 µM (active) |  | 13.2 µM (active) | inactive | -17.5 | inactive | 
CNCCN(C)Cc1cn[nH]c1-c1ccc(OC2CC(OCCC3CCOCC3)C2)cc1 (centres undefined) | 14.8 µM (active) | inactive | inactive | inactive |  | inactive |  |  |  | inactive |  | inactive | 
CN(NC(=O)CC(=O)NN(C)C(=S)c1ccccc1)C(=S)c1ccccc1 | 46.1 nM (active) and 4.2 nM (active) | 0.066 µM (active) | 0.0588 µM (active) | 0.066 µM (active) | 0.0831 µM (active) |  | 0.0371 µM (active) | 0.0417 µM (active) | 0.0417 µM (active) | 0.0741 µM (active) |  |  | 
COc1ccc(-c2nc(N3CCOCC3)c3sc(CN(C)c4ncc(C(=O)NO)cn4)cc3n2)cn1 | 0.0093 µM (active) | 0.0209 µM (active) | 0.0235 µM (active) | 0.0166 µM (active) | 0.0209 µM (active) | 0.0187 µM (active) |  | 0.0074 µM (active) | 0.0132 µM (active) |  |  | 0.0891 µM (active) | 0.355 µM (active)
CNC(=O)c1ccc(C)c(-n2c(C)cc(OCc3ccc(F)cc3F)c(Br)c2=O)c1 | 8.2 µM (active) | inactive | inactive | inactive | inactive | inactive | inactive |  | inactive | inactive |  | inactive | 
COc1ccc(CC2SC(=O)NC2=O)cc1C(=O)NCc1ccc(C(F)(F)F)cc1 (centres undefined) | 18.6 µM (active) | inactive | inactive | inactive | inactive | inactive |  |  |  | inactive | -17.2 |  | 
Nc1ccn([C@@H]2O[C@H](CO)[C@@H](O)C2O)c(=O)n1 (some centres undefined) | 1.86 µM (active) | inactive | inactive | 1.18 µM (active) | inactive | inactive |  |  |  | inactive |  | inactive | 
NCc1ccc(OCCCc2sc(-c3ccc4c(c3)/C(=N/Nc3nc5ccccc5s3)CCC4)nc2C(=O)O)cc1 | 9.34 µM (active) | 0.0059 µM (active) | 0.0166 µM (active) | inactive | 0.0047 µM (active) | 0.0331 µM (active) |  |  | 0.0047 µM (active) | 0.0093 µM (active) | -8.27 | inactive | 
O=C1C(Cl)=C(NCCN2CCOCC2)C(=O)c2ncccc21 | 2.09 µM (active) | 10.5 µM (active) | 9.35 µM (active) | 14.8 µM (active) |  | 23.5 µM (active) | 10.5 µM (active) | 4.69 µM (active) | 7.43 µM (active) |  |  | 3.98 µM (active) | 3.55 µM (active)
Cc1ccc(Nc2cc(-c3cccc(N4C(=O)c5ccccc5C4=O)c3)ncn2)cc1NS(C)(=O)=O | 16.6 µM (active) | inactive | inactive | inactive |  | inactive |  |  |  | inactive |  |  | 
N#CC1(c2cccc(C(=O)Nc3cc(Oc4ccc5nc(NC(=O)C6CC6)sc5n4)ccc3F)c2Cl)CC1 | 0.58 µM (active) | 3.72 µM (active) | 2.09 µM (active) | 1.32 µM (active) | 5.9 µM (active) | 5.26 µM (active) |  | 3.72 µM (active) |  | 2.64 µM (active) |  |  | 
Clc1ccc(C(c2ccc(Cl)cc2)n2cc[n+](CC(OCc3ccc(Cl)cc3Cl)c3ccc(Cl)cc3Cl)c2)cc1 (centres undefined) | 1.86 µM (active) | 20.9 µM (active) | 26.4 µM (active) | 26.4 µM (active) |  | 20.9 µM (active) | 16.6 µM (active) |  | 20.9 µM (active) |  |  | 8.91 µM (active) | 5.01 µM (active)
C[C@@H](NCc1cc2ccccc2[nH]1)c1cccc2ccccc12 | 7.42 µM (active) | inactive | inactive | inactive | inactive | inactive |  |  |  | inactive |  | 12.6 µM (active) | 25.1 µM (active)
CC1=C(C(=O)O)N2C(=O)[C@@H](NC(=O)[C@H](N)C3=CCC=CC3)[C@H]2SC1 | inactive | inactive | inactive | inactive |  | inactive | inactive | inactive | inactive | inactive |  | inactive | 
